Records with an inconclusive call do not appear. The source made the active and inactive calls. Unless noted, calls come from the whole dose curve; as a rule, active = well fitted curve in the direction sought with a large enough effect in the repeat runs; inconclusive = weak or mixed curves; inactive = no such curve, though single readings can be large; an effect the other way counts as inactive or inconclusive.
Assays:
[1] = target: Androgen receptor (Homo sapiens) (UniProt P10275); experiment: qHTS assay to identify small molecule agonists of the androgen receptor (AR) signaling pathway using the MDA cell line (AID 743040; note: nearly all actives have a fitted effect of over 20% in size)
Outline: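 Human breast carcinoma MDA-kb2 reporter cells (MMTV-luc, AR/GR elements) were treated for 16 h at 37C in 0% CO2 following a 5 h settling period. Signal was quantified by ONE-Glo luminescence.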

[2] = qHTS assay to identify small molecule antagonists of the androgen receptor (AR) signaling pathway using the MDA cell line - cell viability counter screen (AID 743041; note: nearly all actives have a fitted effect of over 45% in size)
Outline: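 Same-well cytotoxicity was assessed by CellTiter-Fluor in MDA-kb2 AR-luc cells after 16 h of compound treatment under R1881 agonism.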

[3] = target: Androgen receptor (Homo sapiens) (UniProt P10275); experiment: qHTS assay to identify small molecule antagonists of the androgen receptor (AR) signaling pathway using the MDA cell line (AID 743042; note: nearly all actives have a fitted effect of over 55% in size)
Outline: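 MDA-kb2 breast carcinoma cells carrying MMTV-luciferase (AR/GR responsive) were co-treated with compounds and the agonist R1881 for 16 h at 37C. Inhibition read as ONE-Glo luminescence; CellTiter-Fluor fluorescence measured in parallel for cytotoxicity.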

[4] = qHTS assay to identify small molecule antagonists of the thyroid receptor (TR) signaling pathway - cell viability counter screen (AID 743064); note: nearly all actives have a fitted effect of over 50% in size
Outline: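 Counter screen for cytotoxicity: compound plus T3 (1 nM final) on GH3.TRE-Luc cells, 23.5 h at 37 °C, then fluorescence viability readout with CellTiter-Fluor.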

[5] = qHTS assay to identify small molecule antagonists of the thyroid receptor (TR) signaling pathway (AID 743065); note: series mostly up to about 70 µM; nearly all actives have a fitted effect of over 55% in size
Outline: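 GH3.TRE-Luc rat pituitary cells (two TREs driving luciferase) were dosed with compound, then stimulated with 1 nM T3 (final) for 23.5 h at 37 C. ONE-Glo luminescence was the read-out, with CellTiter-Fluor fluorescence as the cytotoxicity counter-screen.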

[6] = tested on: thyroid hormone receptor (rat, GH3 cells); experiment: qHTS assay to identify small molecule agonists of the thyroid receptor (TR) signaling pathway (AID 743066; calls by dose curve)
[7] = target: Estrogen receptor (Homo sapiens) (UniProt P03372); experiment: qHTS assay to identify small molecule antagonists of the estrogen receptor alpha (ER-alpha) signaling pathway (AID 743069; active = well fitted curve in the direction sought with a large enough effect in the signal ratio in the repeat runs, not every such curve was filed as active; the % refers to the signal ratio)
Outline: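 Reporter cells (ER-alpha-bla, HEK293 background) are conditioned overnight in stripped-serum medium (2% charcoal-stripped FBS). Compound and 17beta-estradiol exposure runs 18 hr at 37C, 5% CO2.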

[8] = qHTS assay to identify small molecule antagonists of the estrogen receptor alpha (ER-alpha) signaling pathway - cell viability counter screen (AID 743074; calls by dose curve;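 note: HEK293 cells carrying ER-alpha-UAS-bla reporter stimulated with 17beta-estradiol; nearly all actives have a fitted effect of over 45% in size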)
[9] = target: Estrogen receptor (Homo sapiens) (UniProt P03372); experiment: qHTS assay to identify small molecule agonists of the estrogen receptor alpha (ER-alpha) signaling pathway (AID 743075; calls by dose curve;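 note: HEK293 GripTite cells with ER-alpha and UAS-driven beta-lactamase reporter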)
[10] = target: Estrogen receptor (Homo sapiens) (UniProt P03372); experiment: qHTS assay to identify small molecule agonists of the estrogen receptor alpha (ER-alpha) signaling pathway using the BG1 cell line (AID 743079); note: nearly all actives have a fitted effect of over 20% in size
[11] = qHTS assay to identify small molecule antagonists of the estrogen receptor alpha (ER-alpha) signaling pathway using the BG1 cell line (AID 743080; calls by dose curve;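 note: BG1 cells stimulated with 17beta-estradiol alongside compound; series mostly up to about 70 µM; nearly all actives have a fitted effect of over 25% in size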)
Outline: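 Quantitative HTS on the Tox21 10K library: BG1 cells with endogenous ER-alpha and ERE-luciferase reporter, 17beta-estradiol stimulation, 21.5 h compound exposure, luminescence endpoint with parallel fluorescence cytotoxicity counter-read.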

[12] = qHTS assay to identify small molecule antagonists of the estrogen receptor alpha (ER-alpha) signaling pathway using the BG1 cell line - cell viability counter screen (AID 743081);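 note: compound given together with 17beta-estradiol as the ER stimulus; series mostly up to about 70 µM; nearly all actives have a fitted effect of over 45% in size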
Aromatase (Homo sapiens) = Aromatase (Homo sapiens) (UniProt P11511); experiment: qHTS assay to identify aromatase inhibitors (AID 743083); note: series mostly up to about 70 µM; nearly all actives have a fitted effect of over 55% in size
[13] = qHTS assay to identify aromatase inhibitors - cell viability counter screen (AID 743084);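 note: cells stimulated with testosterone during compound exposure; nearly all actives have a fitted effect of over 55% in size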
[14] = target: Aryl hydrocarbon receptor (Homo sapiens) (UniProt P35869); experiment: qHTS assay to identify small molecule that activate the aryl hydrocarbon receptor (AhR) signaling pathway (AID 743085);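 note: HG2L7.5c1 human HepG2 liver cells with stably integrated DRE-driven firefly reporter; series mostly up to about 70 µM; nearly all actives have a fitted effect of over 15% in size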
Outline: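 Measured in HG2L7.5c1 cells: CellTiter-Fluor signal (30 min incubation, 37C) for viability, then luciferase luminescence (30 min, room temperature). Compound contact time was 24 h at 37C, following a 5 h pre-incubation.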

[15] = qHTS assay to identify small molecule that activate the aryl hydrocarbon receptor (AhR) signaling pathway - cell viability counter screen (AID 743086);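 note: HepG2 liver cells carrying the AhR DRE luciferase reporter; series mostly up to about 70 µM; nearly all actives have a fitted effect of over 45% in size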
Outline: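 HepG2-AhR-luc (HG2L7.5c1) cells, 4000/well, treated 24 h at 37 C with compound; viability measured as CellTiter-Fluor fluorescence after 30 min in the same wells as the luciferase read.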

[16] = qHTS assay to identify small molecule antagonists of the estrogen related receptor (ERR) signaling pathway - cell viability counter screen (AID 1224818); note: series mostly up to about 46 µM
Outline: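 ERR cells, 2,000 per well, compound added after 6 h and incubated 17.5 h at 37 C. Viability read by CellTiter-Fluor fluorescence after a further 30 min at 37 C.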

[17] = qHTS assay to identify small molecule antagonists of the estrogen related receptor (ERR) signaling pathway (AID 1224819;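 note: luminescence from an ERR-driven luciferase reporter measured with One-Glo reagent; series mostly up to about 46 µM; nearly all actives have a fitted effect of over 50% in size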)
Outline: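 ERR reporter cell line (NTP) plated at 2,000 cells/well, settled 6 h at 37C/5% CO2, then exposed to LOPAC compounds for 18 h at 37C. One-Glo luciferase luminescence read after 30 min at room temperature.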

[18] = qHTS assay to identify small molecule agonists of the estrogen related receptor (ERR) signaling pathway (AID 1224820)
Outline: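 Quantitative HTS of the LOPAC library used NTP ERR reporter cells treated 18 h at 37 C. Signal is luminescence after One-Glo addition and a 30 min room-temperature incubation.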

[19] = qHTS assay to identify small molecule antagonists of the estrogen related receptor signaling pathway with the pleiotropic PPARgamma coactivator (PGC) cell viability counter screen (AID 1224822; note: series mostly up to about 46 µM)
Outline: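 PGC/ERR cells rested 6 h, then compound-treated 17.5 h at 37 C. CellTiter-Fluor added for 30 min at 37 C, viability measured by fluorescence intensity.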

[20] = qHTS assay to identify small molecule agonists of the estrogen related receptor signaling pathway with the pleiotropic PPARgamma coactivator (PGC) (AID 1224823)
Outline: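 Cell-based luciferase assay in the NTP-supplied PGC/ERR line, 2,000 cells/well; 18 h compound exposure at 37 C, luminescence after One-Glo.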

[21] = qHTS assay to identify small molecule phospholipidosis (PLD) inducers (AID 1259344; active = well fitted curve in the direction sought with a large enough effect; an effect the other way counts as inactive or inconclusive)
Outline: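 Quantitative HTS in HepG2: compound plus LipidTOX Red dye for 24 h, paraformaldehyde fixation with Hoechst 33342, widefield high-content imaging; amiodarone as positive and DMSO as negative control.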

[22] = target: Nuclear receptor subfamily 1 group I member 2 (Rattus norvegicus) (UniProt Q9R1A7); experiment: Rat pregnane X receptor (rPXR) activation by small molecules, qHTS assay (AID 1346983); details: rPXR luciferase reporter cells, One-Glo luminescence, 24 h; max activation: stronger effect = higher value; note: nearly all actives have a fitted effect of over 20% in size
Outline: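 Cell-based rPXR activation assay: rPXR cells, 2,000 per well, rested 5hr at 37 C, then exposed to compounds in DMSO for 24 hr at 37 C. Luciferase activity read by One-Glo luminescence after 30 min at room temperature.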

[23] = target: Nuclear receptor subfamily 1 group I member 2 (Homo sapiens) (UniProt O75469); experiment: CYP3A4 induction through human pregnane X receptor (PXR) by small molecules, qHTS assay (AID 1346984); note: nearly all actives have a fitted effect of over 40% in size
Outline: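 DPX-2 HepG2 cells carrying a PXR response element and CYP3A4-promoter luciferase construct, treated with compounds 24 hr at 37C. Then P450-Glo CYP3A4 Luciferin-IPA substrate (3uM final) for 3 hr at 37C, One-Glo added, luminescence read.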

[24] = target: Nuclear receptor subfamily 1 group I member 2 (Homo sapiens) (UniProt O75469); experiment: Human pregnane X receptor (PXR) activation by small molecules, qHTS assay (AID 1346985); note: nearly all actives have a fitted effect of over 40% in size
Outline: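 DPX-2 cells (HepG2 co-transfected with a PXR response element and a CYP3A4-promoter luciferase construct) were seeded at 2,000 per well, rested 5 hr at 37C, then exposed to DMSO-dissolved compounds for 24 hr. Activation was read as luciferase luminescence.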
% is set by controls: 0 for no effect and ±100 for the full control effect.

Sequence of Estrogen receptor (Homo sapiens) (P03372 whole entry, looked up): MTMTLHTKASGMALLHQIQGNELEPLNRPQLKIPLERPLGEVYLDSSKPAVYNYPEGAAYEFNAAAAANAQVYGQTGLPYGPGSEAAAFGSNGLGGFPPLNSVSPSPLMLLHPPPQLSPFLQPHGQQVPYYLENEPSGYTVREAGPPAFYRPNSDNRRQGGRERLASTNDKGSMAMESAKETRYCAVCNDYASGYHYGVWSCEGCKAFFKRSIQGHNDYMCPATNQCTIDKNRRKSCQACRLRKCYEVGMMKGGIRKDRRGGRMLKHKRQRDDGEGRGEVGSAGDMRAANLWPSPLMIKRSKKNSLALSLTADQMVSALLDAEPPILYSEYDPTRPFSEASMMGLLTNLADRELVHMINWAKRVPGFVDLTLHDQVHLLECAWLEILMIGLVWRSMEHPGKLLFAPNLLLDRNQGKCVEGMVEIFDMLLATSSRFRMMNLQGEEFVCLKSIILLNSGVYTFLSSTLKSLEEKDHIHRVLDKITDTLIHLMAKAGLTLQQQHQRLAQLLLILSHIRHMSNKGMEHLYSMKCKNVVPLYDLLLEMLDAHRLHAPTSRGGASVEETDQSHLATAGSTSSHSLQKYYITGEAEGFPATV
Sequence of Androgen receptor (Homo sapiens) (P10275 whole entry, looked up): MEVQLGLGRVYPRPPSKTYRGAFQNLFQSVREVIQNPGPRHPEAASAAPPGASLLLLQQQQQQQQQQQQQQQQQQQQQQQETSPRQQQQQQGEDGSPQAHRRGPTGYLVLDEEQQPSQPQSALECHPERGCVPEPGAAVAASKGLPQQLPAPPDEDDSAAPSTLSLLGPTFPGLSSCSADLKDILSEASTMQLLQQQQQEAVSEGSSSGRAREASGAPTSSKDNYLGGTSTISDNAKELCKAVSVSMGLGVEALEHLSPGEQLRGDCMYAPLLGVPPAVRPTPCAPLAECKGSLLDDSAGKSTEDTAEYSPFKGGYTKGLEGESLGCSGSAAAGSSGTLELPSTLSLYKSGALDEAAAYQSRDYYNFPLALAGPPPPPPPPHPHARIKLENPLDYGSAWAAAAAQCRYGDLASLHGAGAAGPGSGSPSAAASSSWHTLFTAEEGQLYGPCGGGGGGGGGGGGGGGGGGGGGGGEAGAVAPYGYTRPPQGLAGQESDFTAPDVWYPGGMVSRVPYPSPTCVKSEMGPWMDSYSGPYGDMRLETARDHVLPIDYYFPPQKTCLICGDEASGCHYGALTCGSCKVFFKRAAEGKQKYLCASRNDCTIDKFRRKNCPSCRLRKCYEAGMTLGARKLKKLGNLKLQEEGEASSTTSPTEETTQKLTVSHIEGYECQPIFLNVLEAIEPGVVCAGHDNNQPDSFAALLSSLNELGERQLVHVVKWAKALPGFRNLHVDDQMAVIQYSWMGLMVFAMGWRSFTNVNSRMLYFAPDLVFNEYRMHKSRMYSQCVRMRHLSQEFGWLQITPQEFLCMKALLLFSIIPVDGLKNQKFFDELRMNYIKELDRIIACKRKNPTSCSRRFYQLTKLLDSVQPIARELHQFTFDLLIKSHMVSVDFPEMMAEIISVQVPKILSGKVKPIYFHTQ
Sequence of Nuclear receptor subfamily 1 group I member 2 (Rattus norvegicus) (Q9R1A7 whole entry, looked up): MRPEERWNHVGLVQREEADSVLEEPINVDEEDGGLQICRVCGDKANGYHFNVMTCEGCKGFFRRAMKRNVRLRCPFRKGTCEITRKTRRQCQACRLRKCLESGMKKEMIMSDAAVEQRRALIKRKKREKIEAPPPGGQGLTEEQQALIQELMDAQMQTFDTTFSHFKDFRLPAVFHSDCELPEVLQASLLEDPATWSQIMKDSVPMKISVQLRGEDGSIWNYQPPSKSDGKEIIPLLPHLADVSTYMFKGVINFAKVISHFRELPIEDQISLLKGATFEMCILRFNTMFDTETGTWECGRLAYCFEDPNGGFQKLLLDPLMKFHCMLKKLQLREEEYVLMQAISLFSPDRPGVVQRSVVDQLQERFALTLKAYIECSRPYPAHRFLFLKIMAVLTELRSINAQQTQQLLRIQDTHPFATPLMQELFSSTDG
Sequence of Aromatase (Homo sapiens) (P11511 whole entry, looked up): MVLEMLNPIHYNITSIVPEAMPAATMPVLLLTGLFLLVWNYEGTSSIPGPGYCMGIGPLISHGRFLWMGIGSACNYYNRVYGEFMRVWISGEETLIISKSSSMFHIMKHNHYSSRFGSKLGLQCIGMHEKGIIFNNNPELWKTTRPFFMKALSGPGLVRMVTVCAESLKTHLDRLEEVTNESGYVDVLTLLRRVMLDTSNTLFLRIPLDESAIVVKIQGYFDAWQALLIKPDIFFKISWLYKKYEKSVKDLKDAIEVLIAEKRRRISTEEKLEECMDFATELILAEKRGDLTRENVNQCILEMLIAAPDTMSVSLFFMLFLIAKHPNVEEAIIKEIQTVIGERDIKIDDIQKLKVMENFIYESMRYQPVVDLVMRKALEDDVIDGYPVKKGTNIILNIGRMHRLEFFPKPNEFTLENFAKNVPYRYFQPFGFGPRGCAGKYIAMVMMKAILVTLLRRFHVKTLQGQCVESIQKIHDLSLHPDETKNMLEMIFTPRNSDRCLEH
Sequence of Aryl hydrocarbon receptor (Homo sapiens) (P35869 whole entry, looked up): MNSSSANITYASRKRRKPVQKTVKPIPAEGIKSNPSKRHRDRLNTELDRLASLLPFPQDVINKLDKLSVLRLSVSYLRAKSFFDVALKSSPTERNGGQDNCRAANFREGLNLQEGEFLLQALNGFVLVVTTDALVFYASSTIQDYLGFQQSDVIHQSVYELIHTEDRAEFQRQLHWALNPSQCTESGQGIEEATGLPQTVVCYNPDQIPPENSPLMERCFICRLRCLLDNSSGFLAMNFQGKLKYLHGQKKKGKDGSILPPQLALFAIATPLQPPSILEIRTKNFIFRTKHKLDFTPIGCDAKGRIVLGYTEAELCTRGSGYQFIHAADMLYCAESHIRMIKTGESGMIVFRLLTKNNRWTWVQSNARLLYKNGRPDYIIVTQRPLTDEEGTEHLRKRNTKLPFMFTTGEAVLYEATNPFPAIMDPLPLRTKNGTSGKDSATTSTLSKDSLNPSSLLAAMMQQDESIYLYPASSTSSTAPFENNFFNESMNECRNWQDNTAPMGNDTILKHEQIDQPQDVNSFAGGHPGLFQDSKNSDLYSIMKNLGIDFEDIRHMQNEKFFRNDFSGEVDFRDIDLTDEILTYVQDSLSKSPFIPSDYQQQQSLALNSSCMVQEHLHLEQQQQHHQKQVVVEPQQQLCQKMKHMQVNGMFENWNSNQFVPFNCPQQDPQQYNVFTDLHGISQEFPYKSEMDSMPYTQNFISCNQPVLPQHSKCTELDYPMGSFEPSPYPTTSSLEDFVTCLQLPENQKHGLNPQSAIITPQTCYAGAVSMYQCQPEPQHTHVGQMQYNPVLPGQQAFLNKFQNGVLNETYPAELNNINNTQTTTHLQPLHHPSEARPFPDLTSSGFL

CCCCCN(C)CCC(O)(P(=O)(O)O)P(=O)(O)O
inactive: Potency [1] | Potency [2] | Potency [3] | Potency [4] | Potency [5] | Potency [6] | Potency [7] | Potency [8] | Potency [9] | Potency [10] | Potency [11] | Potency [12] | Potency (Aromatase (Homo sapiens)) | Potency [13] | Potency [14] | Potency [15] | Potency [16] | Potency [17] | Potency [18] | Potency [19] | Potency [20] | Potency [21] | max activation [22] -1.96% | Potency [23] | Potency [24]

Source: PubChem BioAssay (Tox21)
